Screens (PubChem)
Only some compounds are listed: those with a hit (about 2.2% of all), similar ones and a draw of the others.
PAX8 reporter = lowers PAX8-driven luciferase in RMG-I cells; AID 652154; inhibition, % at 12.6 µM; RMG-I TPO-luciferase reporter, SteadyGlo, 24 h; hit rate 1.2% among 360,000;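 active means mean replicate inhibition at least 60% with every replicate also reaching 60%; inconclusive means only one of the two criteria is met; inactive means mean below 60% and not all replicates reaching 60%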;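 further: luciferase light reporting Pax8 driven TPO promoter activity; plate controls were median of neutral control wells for no effect and mitoxantrone controls for full effect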
EWS-Fli inh = EWS/Fli transcriptional activity inhibition; A673 NR0B1-luciferase reporter, viability-normalised; inhibition, % at 12.6 µM; hit rate 0.67% among 350,000;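 active means mean inhibition of at least 50% after viability correction, with every replicate also passing that limit; inconclusive means mean reaches 50% but only one of two replicates passes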;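 further: firefly luciferase signal divided by Alamar Blue viability fluorescence both relative to DMSO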
MITF TRPM1 inh = inhibitors of MITF-driven TRPM1 promoter in melanoma cells; inhibition, % at 12.5 µM; hit rate 0.83% among 330,000; SK-MEL-5 TRPM1 promoter luciferase, 24 h;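 active means mean inhibition across replicates of 60% or more, whatever share of single replicates reaches that level; inconclusive means some that reach 60%, reason not given; inactive means mean inhibition across replicates below 60%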
LGR2 antag = Drosophila LGR2 receptor signaling inhibition | inhibition, % at 9.99 µM | HEK293 LGR2, CRE-luciferase, bursicon-stimulated, 4 h | AID 720647 | hit rate 0.35% among 380,000;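 active means drop in luminescence signal, shown as inhibition above about 50% in the replicate tests, limit read from the data, passing the limit was not always enough; inconclusive means probably only some replicates passing the limit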;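 further: agonist challenge used bursicon conditioned medium at about half maximal strength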
Shn3 inh set2 = reduces Shn3 3'UTR luciferase signal in osteoblasts; Clone20 osteoblast Shn3 3'UTR firefly luciferase, 24 h; inhibition, % at 12.5 µM; hit rate 0.52% among 360,000; AID 588674;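 active means mean inhibition of at least 75% with every replicate also reaching 75%; inconclusive means mean inhibition at least 75% but some replicate below; inactive means mean inhibition below 75%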;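 further: 0% = median of neutral control wells and 100% = pilot-screen positive control compound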
LMP1 NFkB inh = inhibitors of Epstein-Barr LMP1-induced NF-kappaB reporter; LMP1-induced NF-kappaB luciferase reporter cells, luminescence; inhibition, % at 12.5 µM; hit rate 0.69% among 350,000; AID 504558; in the data active means inhibition above about 41%; inconclusive means no clear call, values can overlap the other calls;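 further: 0% = neutral control wells and 100% = reference inhibitor control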
The depositor's hits bear a star; ? = inconclusive; · = not tested or not shown; ! = not confirmed by another sample.

SMILES	PAX8 reporter	EWS-Fli inh	MITF TRPM1 inh	LGR2 antag	Shn3 inh set2	LMP1 NFkB inh
Cc1cc(C(=O)CN2C(=O)NC(C)(c3ccccc3)C2=O)c(C)n1CC1CCCO1 (stereo unspecified)	·	·	-2.1	·	-4.6	-7.1
Cc1ccc2nc(-c3ccccn3)[nH]c2c1	-31.7	44.3	11.5	82.1*	-2.1	40.7*
O=C1CN(S(=O)(=O)Cc2ccccc2)C[C@H]2[C@@H](c3ccc(C#Cc4cccnc4)cc3)[C@@H](CO)N12	·	·	·	6.0	·	·
Cc1ccc(/C=C2/SC(=S)N(c3ccc(S(=O)(=O)Nc4nccs4)cc3)C2=O)cc1	21.8	2.1	?	29.9	·	66.9*
C[C@@H]1CN([C@@H](C)CO)C(=O)c2cc(NS(=O)(=O)c3ccc(Cl)cc3)ccc2O[C@@H](C)CCCCO[C@H]1CN(C)C	80.1*	-2.1	·	0.3	·	·
CC1CC(C)(C)Nc2ccc(N=O)cc21 (stereo unspecified)	60.0	36.5	60.8*	1.6	92.7*	20.7
C#CCOCCOCCOCCNc1nc(N2CCN(C(=O)CCCCCCCCCCNC(=O)[C@H]([C@@H](C)CC)n3cc(CCCCCN)nn3)CC2)nc(N2CCN(C(=O)CCCCCCCCCCNC(=O)[C@@H]([C@H](C)O)n3cc(C)nn3)CC2)n1	·	·	98.6*	·	15.2	-7.9
CC[n+]1c(/C=C(/C)SC)sc2ccccc21	-14.7	·	29.1	7.2	-14.1	-1.8
C=C(CCC(=O)c1ccccc1)C(=O)c1ccccc1	15.6	13.0	2.5	·	69.0	5.5
Cc1ccc(-n2c(-c3ccccc3)c[n+]3c2CCc2ccccc2-3)c(C)c1	90.9*	34.8	75.8*	39.3	?	32.5
COc1ccc2c3c([nH]c2c1)[C@H](CO)NCC31CCN(C(=O)Cc2ccccc2)CC1	·	-12.4	·	0.5	·	·
CO[C@H](CN(C)S(=O)(=O)c1ccc(Cl)cc1)[C@H](C)CN([C@@H](C)CO)S(=O)(=O)c1cccc(Cl)c1	-8.3	18.4	·	8.6	·	·
CC(C)c1onc(C(=O)N2CCN(c3ccc(F)cc3)CC2)c1[N+](=O)[O-]	·	·	15.1	·	31.2	3.6
CCCC(=O)Nc1ccccc1NC(=O)c1ccc2c(c1)OCO2	-4.5	18.5	2.7	4.0	2.7	78.2*
COc1cccc(C#Cc2ccc([C@H]3[C@@H](CO)N(C(=O)C4CCC4)[C@H]3C#N)cc2)c1	71.5*	-26.4	·	13.4	·	·
C[C@@H]1CN([C@@H](C)CO)C(=O)CCCn2nncc2CO[C@H]1CN(C)Cc1ccccc1O	·	-4.5	·	-12.2	·	·
CC(C)N1CC2=C(OC(N)=C(C#N)C2c2cccnc2)/C(=C/c2cccnc2)C1 (stereo unspecified)	-3.9	·	-10.3	·	-18.3	8.3
CN1c2ccc(C#Cc3cccnc3)cc2[C@H]2[C@H](CCN2C(=O)C2CC2)[C@@H]1CO	-27.8	-3.5	·	3.8	·	·
C[C@H]1CCCCO[C@@H](CN(C)S(=O)(=O)c2cccs2)[C@@H](C)CN([C@@H](C)CO)C(=O)c2cc(N(C)C)ccc2O1	25.2	-17.4	·	-10.8	·	·
CN1CCN(c2ccc(S(=O)(=O)N3CCCCC3)cc2NC(=O)/C=C/c2ccc(OC(F)F)cc2)CC1	46.5	18.5	-2.0	0.8	-32.7	0.2
COc1ccc(-c2ccc3c(c2)[C@@H]2[C@@H](CCN2C(=O)C2CCOCC2)[C@@H](CO)N3C)cc1	-10.9	-10.5	·	-15.9	·	·
O=C(NC1CCCCC1)C(c1cccnc1)N(C(=O)CCl)c1ccccc1Cl (stereo unspecified)	100.7*	48.3	20.1	13.1	-13.6	62.7*
CN1c2ccc(Br)cc2[C@H]2[C@H](CCN2C(=O)C2CCCC2)[C@H]1CO	·	-7.3	·	4.5	·	·
CCCC(=O)NC1CCc2cc(OC)c(OC)c(OC)c2-c2ccc(OC)c(=O)cc21 (stereo unspecified)	77.7*	23.7	49.0	-14.5	5.6	-2.8
CC(=O)c1c(N2CCN(C)CC2)nc(=S)n(Cc2ccccc2)c1C	27.5	-1.6	16.0	5.6	-13.9	-3.3
SMILES	PAX8 reporter	EWS-Fli inh	MITF TRPM1 inh	LGR2 antag	Shn3 inh set2	LMP1 NFkB inh
CCCCC1Cc2[nH]c(=S)[nH]c(=O)c2C(c2ccc(F)cc2)O1 (stereo unspecified)	95.3*	7.3	·	13.2	5.4	·
CCc1ccccc1N(C(=O)CNC(=O)c1ccco1)C(C(=O)NC1CCCC1)c1cccnc1 (stereo unspecified)	-11.4	-4.6	-0.6	9.8	-8.3	-0.7
C[N+](C)(C)C[C@H](O)CC(=O)[O-]	·	-0.8	-1.9	-5.4	4.4	51.2*
C[C@@H]1CN([C@H](C)CO)C(=O)Cc2cc(NC(=O)Nc3ccc(F)cc3)ccc2O[C@H]1CN(C)Cc1ccc(Cl)c(Cl)c1	108.8*	5.1	·	19.5	·	·
CCOC(=O)CNC(=O)C1(NC(=O)CNC(=O)OCc2ccccc2)CCCC1	-15.2	-0.3	0.4	-7.9	90.7*	-7.8
COc1ccc(NC(=O)C2Cc3c(-c4cccc(C(N)=O)c4)ccnc3O2)cn1 (stereo unspecified)	15.3	1.0	·	-2.4	16.8	·
C=CCN1C(=O)[C@]2(CCS(=O)(=O)c3ccccc3)N=C(c3ccc(OCCCO)cc3)O[C@@H]2c2ccccc21	6.9	-7.6	·	·	·	·
COc1ccc(CN(C)C[C@H]2OCCCC[C@@H](C)Oc3ccc(NC(=O)Nc4ccc(F)cc4)cc3C(=O)N([C@@H](C)CO)C[C@@H]2C)cc1	85.2*	-11.6	·	·	·	·
CCOc1ccc2c(c1)C(C)=CC(C)(C)N2S(=O)(=O)c1ccc(F)cc1	43.5	61.6*	27.6	7.4	19.9	0.4
COc1cccc(S(=O)(=O)N2C[C@@H]3N[C@H](C2)C3c2ccc(-c3cccc(C)c3)cc2)c1 (stereo partly specified)	68.7*!	54.6*!	·	0.9	·	·
COc1cccc(CN2CCCCN3[C@H](C2)[C@@H](c2ccc(C#Cc4cccnc4)cc2)[C@@H]3CO)c1	13.1	26.7	·	1.4	·	·
CCOC(=O)c1c(C)[nH]c(C(=O)N/N=C/c2cc([N+](=O)[O-])ccc2O)c1C	13.8	5.3	24.9	2.8	11.7	16.6
COc1cccc(/C=N/NC(=O)CNC(=O)/C=C\c2ccccc2)c1O	16.1	17.6	55.2	-25.8	89.8*	6.1
O=C(NC1CCCCC1)C(c1cccnc1)N(C(=O)CCl)c1ccc(F)cc1 (stereo unspecified)	109.2*	56.6*	86.5*	-0.1	9.8	75.8*
COc1ccc(N(C(=O)CCl)C(C(=O)NC2CCCCC2)c2cccnc2)cc1 (stereo unspecified)	113.1*	·	86.9*	4.9	8.8	62.4*
O=c1cc(C2CCCCC2)[nH]c(=O)[nH]1	7.1	4.6	-8.2	1.4	1.4	51.7*
CCCc1cn(CC[C@H]2CC[C@@H](NS(=O)(=O)c3ccc(-c4ccccc4)cc3)[C@@H](CO)O2)nn1	5.6	8.1	·	-19.1	·	·
